Records with an inconclusive call do not appear. Where a call stands in place of a potency, no number is given. Active and inactive are the calls of the source. Calls follow the shape of the dose curve; as a rule, active = well fitted curve in the direction sought with a large enough effect in the repeat runs; inconclusive = weak or mixed curves; inactive = no such curve, though single readings can be large; an effect the other way counts as inactive or inconclusive.
Experiment: qHTS RealTime-Glo MT Cell Viability Assay in HEK293 cells - 8 hour (AID 1224887); also: nearly all actives have a fitted effect of over 50% in size; also: potency is read from the fitted curve at half-maximal effect
Conditions: RealTime-Glo luminescence; series mostly up to 76.8 µM
Summary of the method: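 Nonlytic bioluminescent viability monitoring. HEK293 at 600 cells/well with reagent; 5 h settle; compound transfer by pintool; plates held at 37 C and read at set time points.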

Row | Compound | Potency
1 | O=S(=O)(O)CCO | inactive
2 | CCCCCCCCCCCCC1CO1 (stereo not drawn) | inactive
3 | CCCCCCCCCCCCOC(C)=O | inactive
4 | CO[Si](CCCS)(OC)OC | inactive
5 | Cc1cccc(C(=O)O)c1[N+](=O)[O-] | inactive
6 | CC(C)(C)NCCO | inactive
7 | CC(=O)OC(C)c1ccccc1 (stereo not drawn) | inactive
8 | O=C(O)c1ccccc1C(=O)Nc1ccc(S(=O)(=O)Nc2nccs2)cc1 | inactive
9 | CC1=CC[C@H](CC=O)C1(C)C | inactive
10 | CN(C)CCOCCN(C)CCO | inactive
11 | C=C[Si](C)(C)O[Si](C)(C)C=C | inactive
12 | CCCCOC(=O)[C@@H](C)Oc1ccc(Oc2ccc(C(F)(F)F)cn2)cc1 | 24.7 µM (active)
13 | CC(C)SCc1ccco1 | inactive
14 | CCCCCCCCC(=O)OCC | inactive
15 | CCN1CN(CC)CN(CC)C1 | inactive
16 | CCCOC(=O)CCCCC(=O)OCCC | inactive
17 | CCCCOC(=O)C(C)OC(=O)CCC (stereo not drawn) | inactive
18 | CCCO | inactive
19 | Cc1cc(O)c2c(c1)C(=O)c1cccc(O)c1C2=O | inactive
20 | CC(C)CCCCCCOC(=O)C1CCCCC1C(=O)OCCCCCCC(C)C (stereo not drawn) | inactive

Experiment: A CellTox Green Cytotoxicity Assay to monitor cytotoxicity in HEK293 cells - 16 hour (AID 1224888); also: nearly all actives have a fitted effect of over 35% in size
Conditions: CellTox Green fluorescence; series mostly up to 76.8 µM
Summary of the method: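 Cytotoxicity was tracked continuously in HEK293 cells by a DNA-binding dye excluded from viable cells. Compounds were transferred in DMSO 5 h after seeding; fluorescence was recorded at intervals up to 40 h.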

Row | Compound | Potency
21 | C=CCOc1c(Br)cc(Br)cc1Br | inactive
22 | O=C1OC(=O)c2ccccc21 | inactive
23 | CC(C)CCCC(C)CC=O (stereo not drawn) | inactive
24 | OC[C@@H](O)[C@H](O)[C@@H](O)[C@@H](O)CO | inactive
25 | O=C(CN1CCN(Cc2ccc3c(c2)OCO3)CC1)N1c2ccccc2Sc2ccccc21 | inactive
26 | C=CCOC(=O)c1ccc(C(=O)OCC=C)c(C(=O)OCC=C)c1 | inactive
27 | CCOC(=O)C(=O)c1csc(NC=O)n1 | inactive
28 | Nc1ccc(C(=O)OCC(O)CO)cc1 (stereo not drawn) | inactive
29 | CC(CC(=O)O)CC(C)(C)C (stereo not drawn) | inactive
30 | CC(C)C(=O)c1ccccc1 | inactive
31 | CC(C)C(=O)Nc1cccc(C(F)(F)F)c1 | inactive
32 | NC(=O)NNC(N)=O | inactive
33 | O=C(O)c1c(Cl)ccc(Cl)c1Cl | inactive
34 | CCCCCC(=O)OCC | inactive
35 | CCC1COC(=O)O1 (stereo not drawn) | inactive
36 | Cc1ccc(C(=O)C(=O)O)cc1C | inactive
37 | CC(=O)/C=C/c1ccco1 | inactive
38 | CC(C)(c1ccc(Oc2ccc3c(c2)C(=O)OC3=O)cc1)c1ccc(Oc2ccc3c(c2)C(=O)OC3=O)cc1 | inactive
39 | O=S(=O)(O)CCO | inactive

Row | Compound | Potency
40 | CCCCCCCCCCCCC1CO1 (stereo not drawn) | inactive
41 | CCCCCCCCCCCCOC(C)=O | inactive
42 | CO[Si](CCCS)(OC)OC | inactive
43 | Cc1cccc(C(=O)O)c1[N+](=O)[O-] | inactive
44 | CC(C)(C)NCCO | inactive
45 | CC(=O)OC(C)c1ccccc1 (stereo not drawn) | inactive
46 | O=C(O)c1ccccc1C(=O)Nc1ccc(S(=O)(=O)Nc2nccs2)cc1 | inactive
47 | CC1=CC[C@H](CC=O)C1(C)C | inactive
48 | CN(C)CCOCCN(C)CCO | inactive
49 | C=C[Si](C)(C)O[Si](C)(C)C=C | inactive
50 | CCCCOC(=O)[C@@H](C)Oc1ccc(Oc2ccc(C(F)(F)F)cn2)cc1 | inactive
51 | CC(C)SCc1ccco1 | inactive
52 | CCCCCCCCC(=O)OCC | inactive
53 | CCN1CN(CC)CN(CC)C1 | inactive
54 | CCCOC(=O)CCCCC(=O)OCCC | inactive
55 | CCCCOC(=O)C(C)OC(=O)CCC (stereo not drawn) | inactive
56 | CCCO | inactive
57 | Cc1cc(O)c2c(c1)C(=O)c1cccc(O)c1C2=O | inactive
58 | CC(C)CCCCCCOC(=O)C1CCCCC1C(=O)OCCCCCCC(C)C (stereo not drawn) | inactive
